Laboratory results reported in PubChem BioAssay (NCATS).
Results filed as inconclusive are left out. The source made the active and inactive calls. Calls follow the shape of the dose curve; as a rule, active = well fitted inhibition curve with a large enough effect; inconclusive = small, poorly fitted or top-dose-only effect; inactive = flat fitted curve, though single readings scatter.

Columns and labels:
Experiment in all cases: qHTS profiling for inhibitors of Plasmodium falciparum proliferation (AID 504749); also: nearly all actives have a fitted effect of over 60% in size
Conditions in all cases: P. falciparum in erythrocytes, SYBR Green DNA, 72 h; series mostly up to 28.7 µM
CP305 = system: CP305
How it was run: (§1)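 P. falciparum-infected erythrocytes (0.3% parasitemia, 2.5% hematocrit) incubated with compound 72 h at 37 C, 5% CO2. Parasite DNA detected by SYBR Green after lysis, overnight at room temperature; normalised to 0.29 uM artemisinin and DMSO.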

CP315 = system: CP315
How it was run: as §1

CP325 = system: CP325
How it was run: as §1

CP329 = system: CP329
How it was run: as §1

DFO2036 = system: DFO2036
How it was run: as §1

DIV14 = system: DIV14
How it was run: as §1

DIV17 = system: DIV17
How it was run: as §1

DIV30 = system: DIV30
How it was run: as §1

Dd2 = system: Dd2
How it was run: as §1

CP335 = system: CP335
How it was run: as §1

Measured: Potency
Potency is read from the fitted curve at half-maximal effect.

Cc1ncc(C[n+]2csc(CCO)c2C)c(N)n1
not listed: CP335
inactive: all other assays above

C=CCN1CCCC1CNC(=O)c1cc(S(N)(=O)=O)cc(OC)c1OC (stereo unspecified)
not listed: DFO2036
inactive: all other assays above

CCN(CC)CCC(=O)N1c2ccccc2Sc2ccc(C(F)(F)F)cc21
inactive: CP305 | CP315 | CP325 | CP329 | DFO2036
active: DIV14 6.75 µM

Cc1cc(C(=O)NCCc2ccc(S(=O)(=O)NC(=O)NN3CCCCCC3)cc2)no1
not listed: DIV14 | DIV17 | DIV30
inactive: all other assays above

Oc1ccc(Cl)c2c1CCC2
not listed: DIV17 | CP335
inactive: all other assays above

NC(=O)CC[C@@H]1NC(=O)[C@H](Cc2ccccc2)NC(=O)[C@H](Cc2ccc(O)cc2)NC(=O)[C@@H](N)CSSC[C@@H](C(=O)N2CCC[C@H]2C(=O)N[C@@H](CCCN=C(N)N)C(=O)NCC(N)=O)NC(=O)[C@H](CC(N)=O)NC1=O
not listed: DFO2036 | DIV17 | CP335
inactive: all other assays above

CCOC(=O)Cc1ccc(-c2ccccc2)cc1
not listed: DFO2036 | DIV30 | CP335
inactive: all other assays above

Cc1cc(-c2ccc(N=Nc3c(S(=O)(=O)O)cc4cc(S(=O)(=O)O)cc(N)c4c3O)c(C)c2)ccc1N=Nc1c(S(=O)(=O)O)cc2cc(S(=O)(=O)O)cc(N)c2c1O
not listed: DIV14 | DIV17 | CP335
inactive: all other assays above

CCC(O)c1ccccc1 (stereo unspecified)
not listed: CP335
inactive: all other assays above

CN1CCCC(CN2c3ccccc3Sc3ccccc32)C1 (stereo unspecified)
inactive: CP305 | CP315 | CP325 | CP329
active: DIV14 8.49 µM | DIV17 8.49 µM | Dd2 4.47 µM

Cc1c(C)c2c(c(C)c1OC(=O)CCC(=O)O)CC[C@@](C)(CCC[C@H](C)CCC[C@H](C)CCCC(C)C)O2
active: Dd2 11.2 µM
not listed: CP335
inactive: all other assays above

CC(O)CN(C)C (stereo unspecified)
not listed: CP329
inactive: all other assays above

CC(=O)Nc1ccc(NC(=S)NC(=O)c2ccc(C(C)(C)C)cc2)cc1
not listed: DIV14 | Dd2 | CP335
inactive: all other assays above

O=C(O[C@H]1CN2CCC1CC2)N1CCc2ccccc2[C@@H]1c1ccccc1
active: DIV14 3.79 µM | DIV17 4.26 µM | Dd2 4.47 µM
not listed: DIV30 | CP335
inactive: all other assays above

CC1CC(OC(=O)C(O)c2ccccc2)CC(C)(C)C1 (stereo unspecified)
not listed: CP335
inactive: all other assays above

NCCO/C=C/[C@H](N)C(=O)O
not listed: CP325
inactive: all other assays above

CC1CCC(NC(=O)N(CCCl)N=O)CC1 (stereo unspecified)
not listed: DIV14 | Dd2 | CP335
inactive: all other assays above

CC/C=C\C/C=C\C/C=C\CCCCCCCC(=O)O
not listed: DIV14 | CP335
inactive: all other assays above

CCOC(=O)C1=C(COCCN)NC(C)=C(C(=O)OC)C1c1ccccc1Cl (stereo unspecified)
active: DIV14 12 µM
not listed: DIV17 | Dd2 | CP335
inactive: all other assays above

CC[C@H]1OC(=O)[C@H](C)[C@@H](O[C@H]2C[C@@](C)(OC)[C@@H](O)[C@H](C)O2)C(C)[C@@H](O[C@@H]2O[C@H](C)C[C@H](N(C)C)[C@@H]2O)[C@](C)(OC)C[C@@H](C)C(=O)[C@H](C)[C@@H](O)[C@]1(C)O (stereo partly specified)
active: CP335 6.75 µM
not listed: CP325 | CP329 | Dd2
inactive: all other assays above

N=C(N)c1ccc(/C=C/c2ccc(C(=N)N)cc2O)cc1
active: CP305 6.01 µM | CP315 6.01 µM | CP325 3.38 µM | CP329 2.13 µM | DFO2036 1.12 µM | DIV14 6.75 µM | DIV17 6.01 µM | DIV30 2.13 µM | Dd2 0.112 µM

C[C@]12CCC(=O)C[C@@H]1CC[C@@H]1[C@@H]2CC[C@]2(C)C=CC[C@@H]12
not listed: CP335
inactive: all other assays above

CN1CCc2c(c3ccccc3n2Cc2ccccc2)C1
inactive: CP305 | CP315 | CP329 | DFO2036 | DIV30

NCC[C@H](O)C(=O)N[C@@H]1C[C@H](N)[C@@H](O[C@H]2O[C@H](CN)[C@@H](O)[C@H](O)[C@H]2O)[C@H](O)[C@H]1O[C@H]1O[C@H](CO)[C@@H](O)[C@H](N)[C@H]1O
not listed: CP335
inactive: all other assays above

N[C@@H](Cc1cc(I)c(Oc2ccc(O)c(I)c2)c(I)c1)C(=O)O
inactive: CP305 | CP315 | CP325 | CP329
active: DIV14 13.5 µM

O=P(O)(O)OP(=O)(O)O
not listed: DIV14 | DIV17 | DIV30
inactive: all other assays above

OC1OC[C@@H](O)[C@H](O)[C@@H]1O (stereo partly specified)
not listed: CP335
inactive: all other assays above

COC(=O)[C@@H](N)CS
not listed: CP335
inactive: all other assays above

COc1ccc2nc(NC(=O)Nc3ccccc3)sc2c1
active: DIV17 4.78 µM
inactive: CP305 | CP315 | CP325 | CP335 | DFO2036

CCCc1nc(C(C)(C)O)c(C(=O)OCc2oc(=O)oc2C)n1Cc1ccc(-c2ccccc2-c2nn[nH]n2)cc1
not listed: DIV17 | CP335
inactive: all other assays above

O=C1[O][Bi][O]c2ccccc21
not listed: CP335
inactive: all other assays above
